Assay outcomes (PubChem)
Most compounds without a hit are left out; they make up all but 4.9% or so of the library.
UCHL1 inh: human UCHL1 deubiquitinase inhibition; purified UCHL1, Ub-rhodamine cleavage fluorescence; actives 0.2% (n = 47,000); AID 1645859; inhibition, % at 20 µM; P09936
USP8 block: blocks human USP8 ubiquitin-rhodamine cleavage; P40818; purified USP8, Ub-rhodamine cleavage fluorescence, 30 min; inhibition, % at 20 µM; actives 4.2% (n = 47,000); AID 1645853
USP7 inh: inhibitors of human USP7 deubiquitinase; Q93009; purified USP7, Ub-rhodamine cleavage fluorescence; inhibition, % at 20 µM; actives 0.3% (n = 47,000); AID 1645854
USP10 block: inhibitors of human USP10 deubiquitinase | purified USP10, Ub-rhodamine fluorescence, 60 min | AID 1645856 | Q14694 | actives 1.1% (n = 47,000) | inhibition, % at 20 µM
OTUD3 inh: blocks human OTUD3 ubiquitin-rhodamine cleavage; Q5T2D3; purified OTUD3, Ub-rhodamine fluorescence, 2 h; inhibition, % at 25 µM; actives 0.7% (n = 47,000); AID 1645858
Active calls of the source: *. No stated cut-off is given here; in the data, active means inhibition above about 30%; inactive means the rest.

SMILES | UCHL1 inh | USP8 block | USP7 inh | USP10 block | OTUD3 inh
Cc1cc(CSc2ncccc2C(=O)Nc2ccnn2Cc2cccnc2)no1 | 2 | -23 | 4 | -1 | 81*
N#Cc1ccc(OCc2noc(-c3ccc(F)cc3)n2)cc1 | 0 | 38* | 5 | 1 | 8
Cc1noc2nc(C)n(CC(=O)NCCC3=CCCCC3)c(=O)c12 | 0 | -1 | -16 | 0 | 10
Cc1ccc(NC(=O)c2nnn(-c3ccc(C)c(C)c3)c2C)cc1C | 0 | 0 | -1 | 1 | -3
CC(=O)c1cccc(S(=O)(=O)N2CCC(C(=O)Oc3ccc(-c4nnco4)cc3)CC2)c1 | 8 | 39* | 2 | 10 | 20
O=C(Cn1cc(C(=O)c2ccccc2)c(=O)c2cc(F)ccc21)Nc1ccc2c(c1)OCO2 | 1 | 59* | 10 | 26 | -9
COc1ccc(OCC(=O)Nc2cc(C)c(O)c(-c3nc4ccccc4o3)c2)cc1 | 1 | 1 | 4 | 1 | 2
CC(C)Cn1c(=O)c2nscc2n(CC(=O)Nc2ccc(F)cc2F)c1=O | 8 | 36* | -35 | -1 | 14
COc1ccc(C)cc1S(=O)(=O)NCC12CC3CC(CC(C3)C1)C2 | 10 | 14 | 6 | 9 | 22
CCOc1ccc2[nH]c(=O)c(-c3nc4ccc(C)cn4c3NCc3ccccc3)cc2c1 | 5 | 14 | 15 | 31* | 14
CCc1nc2c(C#N)c(-c3ccc(Cl)cc3)ccn2n1 | 7 | 36* | -45 | 24 | 32*
Cc1ccc(CNC(=O)Cn2c(=O)n(-c3ccccc3)c3ncccc32)cc1 | 0 | 33* | 3 | 4 | 4
COCCNC(=O)Cn1c(=O)n(Cc2ccc(C(=O)NCc3ccc(C)cc3)cc2)c(=O)c2ccccc21 | 6 | 19 | -14 | 27 | 47*
O=C(Nc1ccc2c(c1)OCO2)C1CCN(C(=O)c2ccc3n[nH]nc3c2)CC1 | 2 | 36* | 5 | 0 | 7
Cc1cccc(OCC(=O)N(C)Cc2cc(=O)[nH]c3ccccc23)c1 | 1 | 30* | 0 | 1 | 13
Cc1ccc2c(=O)c3c([nH]c2c1C)CCN(CC(=O)NCc1ccc2c(c1)OCO2)C3 | -21 | 19 | -35 | -3 | -8
COc1ccc(S(=O)(=O)N2CCCCC2)cc1NC(=O)COc1cccc(Cl)c1Cl | 6 | 14 | 10 | 5 | 1
Cc1ccc(Cn2c(=O)c3cnc(-c4ccncc4)nc3n(C)c2=O)cc1 | -26 | -22 | -29 | -4 | 1
Cc1n[nH]c(C)c1-c1cnc(CC2CCCN(S(C)(=O)=O)C2)cn1 (stereo unspecified) | -3 | -11 | 2 | 0 | -4
O=C(c1ccco1)N1CCC(Nc2ncnc3c2CCC3)C1 (stereo unspecified) | -1 | -21 | 1 | -3 | -8
COc1ccccc1CNc1nc(-c2nnc(-c3ccccc3)o2)nc2ccccc12 | 11 | 36* | 13 | 7 | 4
COc1ccc(C(=O)N2CCC3(CC2)CO[C@@H]([C@@]2(C)CC[C@H](O)C(C)(C)O2)C3)cc1F | 1 | 20 | 1 | -1 | 11
O=C(NC1(O)C(=O)c2ccccc2C1=O)c1cccc2c1-c1ccccc1C2=O | 22 | 95* | -64 | 9 | 23
Cc1ccc(-c2nn(C(C)(C)C)c3ncnc(NS(=O)(=O)c4ccc(Cl)cc4)c23)cc1 | 9 | 18 | 17 | 42* | 9
COc1ccc(-c2csc(N)n2)c2ccccc12 | -2 | 83* | -11 | -3 | -20
SMILES | UCHL1 inh | USP8 block | USP7 inh | USP10 block | OTUD3 inh
OCCn1c(-c2ccccc2)cn2c(-c3ccccc3)c(-c3ccccc3)nc12 | 8 | 58* | -1 | 5 | 0
COc1ccc(CNC(=O)Cn2c(=O)[nH]c3c(-c4ccccc4F)c[nH]c3c2=O)cc1 | 1 | 87* | 18 | 22 | -12
Cn1nccc1C(=O)N[C@@H]1CC[C@@H](Oc2cccnc2)[C@H](O)[C@H]1N1CCCCC1 | -1 | -7 | -5 | -2 | -8
CCCN(CC(=O)N1CCCc2ccccc21)S(=O)(=O)c1cccc(C(F)(F)F)c1 | 7 | 22 | -20 | 6 | 21
NC(=O)C1CSC(c2ccccc2O)=N1 (stereo unspecified) | -4 | -14 | -5 | -8 | 3
Cc1cc(Cl)ccc1OCC(=O)Nc1ccccc1 | 0 | 0 | -14 | 2 | -3
Cc1nn(-c2ccc(Cl)cc2)c2[nH]c(=O)c(CNCc3ccco3)cc12 | -8 | 44* | -1 | -5 | -62
CC(=O)Nc1ccc(NC(=O)c2ccc3c(c2)CC(c2ccccc2)OC3=O)cc1 (stereo unspecified) | 1 | 34* | 4 | 22 | 0
O=C(Nc1ccc(-n2cccc2)cc1)c1ccc(F)cc1 | 0 | 20 | 6 | 6 | 8
COc1cc(NC(=O)Nc2ccc3nc4n(c(=O)c3c2)CCCC4)cc(OC)c1 | -3 | -5 | -1 | -7 | -7
COc1ccc(Cl)cc1NC(=O)CSc1ncnc2nc[nH]c12 | 6 | 74* | 22 | 47* | -1
O=C(Cn1cnc2sc3c(c2c1=O)CCC3)NCCC1=CCCCC1 | -1 | 78* | 11 | 8 | 8
CC(=O)N1Cc2ccccc2OC2(CCN(Cc3cnc(C)nc3)CC2)C1 | 0 | -12 | 2 | 0 | -21
CCn1cc2nc(SCC(=O)NCc3ccco3)n(Cc3ccc(C)cc3)c(=O)c2n1 | 2 | 19 | -3 | -6 | 13
O=C(c1ncn2c1CNS(=O)(=O)c1ccccc1-2)N1CCCC1 | -2 | -6 | -3 | -1 | -9
Nc1c(-c2nc(-c3ccccc3Cl)no2)nnn1-c1ccc(Cl)cc1 | 12 | 94* | 56* | 60* | 4
CCS(=O)(=O)N1Cc2ccccc2CC1C(=O)NCc1ccc2c(c1)OCO2 (stereo unspecified) | 5 | 39* | 8 | 8 | 8
CC1OC2CC(O)C1(O)C1=C2C(O)=C(C(N)=O)C(=N)C1=O (stereo unspecified) | 52* | 39* | -34 | 36* | 51*
Cc1cc(NC(=O)C2(c3ccc(F)cc3)CCCC2)n(-c2nc3ccccc3[nH]2)n1 | 6 | 70* | 10 | 11 | -4
COc1ccccc1CN1C[C@H]2NC(=O)c3ccccc3C(=O)[C@@]2(C)C1 | 0 | 3 | -4 | 0 | -5
CCc1ccc(NC(=O)CN2CCN3CCCC3C2)cc1 (stereo unspecified) | -1 | -15 | 0 | -3 | -3
CCC(C)NC(=O)NCCn1cnc2cc(C(=O)N3CCCC3)ccc21 (stereo unspecified) | 1 | -42 | 10 | 0 | 2
O=C(NC[C@@H]1OC[C@H]2CN(Cc3ccco3)CC[C@H]21)c1ccnnc1 | 0 | 2 | 2 | 0 | -10
O=C(Oc1ccccc1)C1CCN(S(=O)(=O)c2ccc3c(c2)OCCCO3)CC1 | 4 | 16 | 5 | 3 | 19
O=C(NCc1cccnc1)[C@@H]1CC[C@@H]2[C@@H](CCN2Cc2ccco2)O1 | 1 | -174 | 5 | 0 | 1
